# Measurements reported in the supplement of paper PMC6522484.
# ± gives the standard deviation of the averaged measurements.
# How the values were obtained:
# DLD1 [1] = assay: cell viability (CellTiter-Glo) relative to plate median (fraction of plate median); higher = more viable cells; settings: 5 µM; treatment time 24 h; reporter: 7TFP
# Outline: (§1)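 Colorectal cancer cell lines stably transduced with lentiviral TCF/Wnt firefly luciferase reporters (7TFP or TCF4/Wnt) were seeded in 384-well plates. 24 h later they received library compounds at a final 5 µM for 24 h. Parallel plates were read for firefly luciferase or CellTiterGlo luminescence on a Tecan F500 reader. Each well's signal was normalised to the plate median (webcellHTS2, additive, no log transformation), and the mean of two independent replicates is reported.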
# HCT116 = assay: as above; settings: 5 µM; treatment time 24 h; reporter: TCF4/Wnt
# Outline: as §1
# SW480 [2] = assay: as above; settings: 5 µM; treatment time 24 h; reporter: 7TFP
# Outline: as §1
# DLD1 [3] = assay: TCF/Wnt firefly luciferase reporter signal relative to plate median (fraction of plate median); higher = higher Wnt reporter signal; settings: 5 µM; treatment time 24 h; reporter: 7TFP
# Outline: as §1
# SW480 [4] = assay: as above; settings: 5 µM; treatment time 24 h; reporter: 7TFP
# Outline: as §1
SMILES,cell viability (DLD1 [1]),cell viability (HCT116),cell viability (SW480 [2]),TCF/Wnt firefly luciferase reporter signal (DLD1 [3]),TCF/Wnt firefly luciferase reporter signal (SW480 [4])
O=C(O)/C=C/c1ccccc1,1.09 ± 0.17,1.08 ± 0.092,1.09 ± 0.035,0.928 ± 0.086,1.05 ± 0.035
O=C(CCc1ccc(O)cc1)c1c(O)cc(O)cc1O[C@@H]1OC(CO)[C@@H](O)[C@@H](O)C1O (stereo not given in full),1.07 ± 0.064,1.01 ± 0.016,1.03 ± 0.021,0.909 ± 0.033,1.06 ± 0.092
NC(=O)C(c1ccccc1)(c1ccccc1)[C@@H]1CCN(CCc2ccc3c(c2)CCO3)C1,0.873 ± 0.067,0.983 ± 0.0042,0.947 ± 0.03,1.03 ± 0.094,1.005 ± 0.0071
C/C=C/c1ccc(OC)cc1,1.07 ± 0.021,0.987 ± 0.047,1.03 ± 0.062,0.925 ± 0.12,0.943 ± 0.0014
Cn1c(=O)c2nc[nH]c2n(C)c1=O,0.996 ± 0.13,1.04 ± 0.021,1.07 ± 0.035,1.19 ± 0.014,0.986 ± 0.077
CN(C)CCCO[C@@H]1[C@H]2OC(C)(C)O[C@H]2O[C@@H]1[C@H](O)CO,1.04 ± 0.06,0.9935 ± 0.0064,0.96 ± 0.038,0.998 ± 0.14,0.972 ± 0.029
CSc1ccc2c(c1)N(CCC1CCCCN1C)c1ccccc1S2 (stereo not given),1.01 ± 0.048,1.02 ± 0.076,1.115 ± 0.0071,0.928 ± 0.039,0.895 ± 0.1
CNCCc1ccccn1,0.835 ± 0.059,0.979 ± 0.086,0.958 ± 0.027,1.08 ± 0.21,1.1 ± 0.05
O=c1ccc2ccc(O)cc2o1,0.995 ± 0.036,0.972 ± 0.014,1.03 ± 0.028,0.936 ± 0.13,0.935 ± 0.042
C[N+](C)(C)CCOC(N)=O,0.994 ± 0.023,1.15 ± 0.057,0.9925 ± 0.0078,1.13 ± 0.14,0.847 ± 0.064
CCCc1cc(=O)[nH]c(=S)[nH]1,0.959 ± 0.033,1.065 ± 0.0071,0.998 ± 0.031,0.98 ± 0.057,1.02 ± 0.028
C=C1C(=O)[C@]23[C@H](CC[C@@H]1[C@@H]2O)[C@]12CO[C@@]3(O)[C@H](O)[C@H]1C(C)(C)CC[C@@H]2O,0.931 ± 0.058,1.12 ± 0.19,1.045 ± 0.0071,0.876 ± 0.015,0.731 ± 0.035
COc1ccc(-c2cc(=O)c3c(O)c(OC)c(O[C@@H]4O[C@H](CO[C@@H]5O[C@@H](C)[C@H](O)[C@@H](O)[C@H]5O)[C@@H](O)[C@H](O)[C@H]4O)cc3o2)cc1,0.933 ± 0.087,0.951 ± 0.056,0.897 ± 0.056,1.07 ± 0.035,1.08 ± 0.021
CC1(C)CC[C@]2(C(=O)O)CC[C@]3(C)C(=CC[C@@H]4[C@@]5(C)CC[C@H](O)[C@@](C)(CO)[C@@H]5CC[C@]43C)[C@@H]2C1,0.995 ± 0.16,1.025 ± 0.0071,1.01 ± 0.04,0.99 ± 0.042,0.975 ± 0.078
CC(=O)Oc1ccc(-c2cc(=O)c3c(OC(C)=O)cc(OC(C)=O)cc3o2)cc1,0.993 ± 0.038,0.934 ± 0.093,0.9365 ± 0.005,1.01 ± 0.021,0.926 ± 0.011
COc1cc(O)c(C(=O)/C=C/c2ccc(O)c(OC)c2)c(OC)c1,1.025 ± 0.0071,1.03 ± 0.083,1.1 ± 0.071,0.882 ± 0.11,0.894 ± 0.037
CCOC(=O)c1c(C)cc(O)c(C=O)c1O,0.945 ± 0.05,1.08 ± 0.014,0.9445 ± 0.005,0.865 ± 0.11,0.861 ± 0.11
O=C(O)c1cn(-c2ccc(F)cc2)c2cc(N3CCNCC3)c(F)cc2c1=O,0.906 ± 0.012,0.949 ± 0.029,0.998 ± 0.046,1.08 ± 0.11,1.06 ± 0.1
C[C@@H]1C[C@H]2[C@@H]3CCC4=CC(=O)C=C[C@]4(C)[C@@]3(F)[C@@H](O)C[C@]2(C)[C@@]1(O)C(=O)CO,1.06 ± 0.071,1.05 ± 0.057,0.977 ± 0.016,1.04 ± 0.082,1.05 ± 0.035
CNC1(C)C2CCC(C2)C1(C)C (stereo not given),0.844 ± 0.018,0.972 ± 0.11,0.924 ± 0.038,1.05 ± 0.021,0.904 ± 0.054
CC(C)OC(=O)C(C)(C)Oc1ccc(C(=O)c2ccc(Cl)cc2)cc1,1.08 ± 0.071,1.045 ± 0.0071,1.04,0.917 ± 0.14,0.939 ± 0.015
OCC(S)CS (stereo not given),0.884 ± 0.063,0.956 ± 0.018,0.944 ± 0.032,0.921 ± 0.057,0.936 ± 0.066
CC(=O)C12OC(C)(c3ccccc3)OC1CC1C3CCC4=CC(=O)CCC4(C)C3CCC12C (stereo not given),0.963 ± 0.039,0.987 ± 0.033,0.976 ± 0.035,0.977 ± 0.061,0.939 ± 0.067
CC(=O)O[C@@H]1C[C@H]2C(C)(C)[C@H](O)C[C@H](O)[C@]2(C)[C@H]2CC[C@@]3(C)[C@H](c4ccoc4)OC(=O)[C@H]4O[C@]43[C@@]21C,0.9065 ± 0.005,0.942 ± 0.012,0.977 ± 0.0014,1 ± 0.11,0.892 ± 0.033
COc1ccc2c(c1)c(CC(=O)OCC(=O)O)c(C)n2C(=O)c1ccc(Cl)cc1,0.935 ± 0.073,0.885 ± 0.082,0.952 ± 0.04,1.05 ± 0.16,1.07 ± 0.028
N[C@H]1C(O)O[C@H](CO)[C@@H](O)[C@@H]1O (stereo not given in full),0.973 ± 0.037,0.993 ± 0.024,0.99 ± 0.013,1.12,1.06 ± 0.021
COC(=O)[C@H](Cc1ccccc1)NC(=O)[C@@H](N)CC(=O)O,0.952 ± 0.082,1.08 ± 0.11,1.06 ± 0.014,1.045 ± 0.0071,0.985 ± 0.14
CC1NC(=O)CNC1=O (stereo not given) [cyclo(alanylglycyl)],0.883 ± 0.05,0.918 ± 0.051,0.925 ± 0.054,0.947 ± 0.012,1 ± 0.1
CCc1c(O)cc(C(C)CC)oc1=O (stereo not given) [Germicidin],1.02 ± 0.014,0.92 ± 0.034,0.965 ± 0.05,0.946 ± 0.16,1.06 ± 0.09
C[C@]1(OC(=O)/C=C/c2ccccc2)C[C@@H](O)[C@]2(O)C=CO[C@@H](O[C@@H]3O[C@H](CO)[C@@H](O)[C@H](O)[C@H]3O)[C@@H]21,1.035 ± 0.0071,1.02 ± 0.11,1.06 ± 0.05,1.12 ± 0.028,1.03 ± 0.05
